From PubChem BioAssay AID1159580 (chemical genetic matrix, 2015)
In all, about 5,500 compounds went through this assay and about 2,000 (36%) were called active. About 18% were inconclusive and are not listed. Rule as the data show it: active = normalized growth mostly below about 0.91 (no sharp cut-off); inconclusive = no clear call, values can overlap the other calls; inactive = mostly above about 0.92. Some of the results follow.

Experiment: chemical genetic growth profiling, strain panel (AID 1159580);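 also: tested at 20 µM; growth read once vehicle control cultures reached saturation at 30 °C; 1 = growth at the plate median or of vehicle wells; lower values mean less growth of the strain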
Conditions: growth OD
[1] = S. cerevisiae deletion strains, locus YAL040C, strain CLN3, active compounds read low
[2] = S. cerevisiae deletion strains, locus YDR150W, strain NUM1, active compounds read low
[3] = S. cerevisiae deletion strains, locus YDR363W, strain ESC2, active compounds read low
[4] = S. cerevisiae deletion strains, locus YER002W, strain NOP16, active compounds read low
[5] = S. cerevisiae deletion strains, locus YGR078C, strain PAC10, active compounds read low
[6] = S. cerevisiae deletion strains, locus YJR075W, strain HOC1, active compounds read low
[7] = S. cerevisiae deletion strains, locus YNL128W, strain TEP1, active compounds read low
[8] = S. cerevisiae deletion strains, locus YNL175C, strain NOP13, active compounds read low
[9] = S. cerevisiae deletion strains, locus YNL197C, strain WHI3, active compounds read low
[10] = S. cerevisiae deletion strains, locus YNL224C, strain SQS1, active compounds read low
[11] = S. cerevisiae deletion strains, locus YNL322C, strain KRE1, active compounds read low
[12] = S. cerevisiae deletion strains, locus YOR083W, strain WHI5 (second series), active compounds read low
[13] = S. cerevisiae deletion strains, locus YPL055C, strain LGE1, active compounds read low
[14] = S. cerevisiae deletion strains, locus YCL061C, strain MRC1 (second series), active compounds read low
[15] = S. cerevisiae deletion strains, locus YMR263W, strain SAP30, active compounds read low
[16] = S. cerevisiae deletion strains, locus YMR307W, strain GAS1, active compounds read low
[17] = S. cerevisiae deletion strains, locus YNL153C, strain GIM3, active compounds read low
[18] = S. cerevisiae deletion strains, locus YPL241C, strain CIN2, active compounds read low
[19] = S. cerevisiae deletion strains, locus YBR229C, strain ROT2, active compounds read low
[20] = S. cerevisiae deletion strains, locus YDL101C, strain DUN1, active compounds read low
[21] = S. cerevisiae deletion strains, locus YHR030C, strain SLT2, active compounds read low
[22] = S. cerevisiae deletion strains, locus YLR039C, strain RIC1, active compounds read low
[23] = S. cerevisiae deletion strains, locus YAL013W, strain DEP1, active compounds read low
[24] = S. cerevisiae deletion strains, locus YCL061C, strain MRC1, active compounds read low
[25] = S. cerevisiae deletion strains, locus YEL061C, strain CIN8, active compounds read low
[26] = S. cerevisiae deletion strains, locus YHR087W, strain rtc3, active compounds read low
[27] = S. cerevisiae deletion strains, locus YJL187C, strain SWE1, active compounds read low
[28] = S. cerevisiae deletion strains, locus YJR043C, strain POL32, active compounds read low
[29] = S. cerevisiae deletion strains, locus YKL190W, strain CNB1, active compounds read low
[30] = S. cerevisiae deletion strains, locus YLR058C, strain SHM2 (second series), active compounds read low
[31] = S. cerevisiae deletion strains, locus YLR085C, strain ARP6, active compounds read low
[32] = S. cerevisiae deletion strains, locus YLR262C, strain YPT6, active compounds read low
[33] = S. cerevisiae deletion strains, locus YML094W, strain GIM5, active compounds read low
[34] = S. cerevisiae deletion strains, locus YMR219W, strain ESC1, active compounds read low
[35] = S. cerevisiae deletion strains, locus YNL298W, strain CLA4 (second series), active compounds read low
[36] = S. cerevisiae deletion strains, locus YNR030W, strain Alg12, active compounds read low
[37] = S. cerevisiae deletion strains, locus YPR135W, strain CTF4, active compounds read low
[38] = S. cerevisiae strains, strain wild type, active compounds read low

Measured: normalized growth

C[N+](C)(C)CC=O
inactive: [1] 0.989 | [2] 1.01 | [3] 0.979 | [4] 0.989 | [5] 1.01 | [6] 0.999 | [7] 0.981 | [8] 1 | [9] 1.04 | [10] 0.993 | [11] 0.994 | [12] 1.06 | [13] 1.03

C/C=C(/C)C(=O)O[C@H]1C(C)=C2[C@H]([C@@H]1OC(=O)CCCCCCC)[C@@](C)(OC(C)=O)C[C@H](OC(=O)CCC)[C@@]1(O)[C@H]2OC(=O)[C@@]1(C)O
inactive: [1] 1 | [14] 0.995 | [2] 1.01 | [3] 1.02 | [4] 1.01 | [5] 0.995 | S. cerevisiae deletion strains, locus YGR229C, strain SMI1, active compounds read low 1.05 | [15] 0.995 | [16] 0.968 | [7] 1.03 | [8] 1.02 | [9] 0.984 | [10] 0.988 | [12] 1

CCCCCC(CC(=O)NO)C(=O)NC(C(=O)N1CCCC1CO)C(C)C (stereo not drawn)
inactive: [1] 0.97 | [14] 0.995 | [3] 1.06 | [4] 0.971 | [5] 0.976 | [17] 0.976 | [8] 0.96 | [9] 0.987 | [10] 1.01 | [11] 1.01 | [12] 0.964 | [18] 0.97

COC(=O)C[C@H]1C(C)(C)C(OC(C)=O)[C@]2(O)C=C3C4CC(=O)O[C@@H](c5ccoc5)[C@]4(C)CCC3[C@@]1(C)C2=O (stereo partly drawn)
inactive: S. cerevisiae deletion strains, locus YBR021W, strain FUR4, active compounds read low 0.996 | [19] 1 | S. cerevisiae deletion strains, locus YCL029C, strain bik1, active compounds read low 1.01 | S. cerevisiae deletion strains, locus YDL035C, strain GPR1, active compounds read low 1 | S. cerevisiae deletion strains, locus YDL074C, strain BRE1, active compounds read low 1 | [20] 1.01 | S. cerevisiae deletion strains, locus YDL134C, strain PPH21, active compounds read low 1.02 | S. cerevisiae deletion strains, locus YDL185W, strain tfp1, active compounds read low 1.02 | S. cerevisiae deletion strains, locus YDL192W, strain arf1, active compounds read low 1 | S. cerevisiae deletion strains, locus YDR101C, strain arx1, active compounds read low 1.01 | S. cerevisiae deletion strains, locus YDR162C, strain NBP2, active compounds read low 1.01 | S. cerevisiae deletion strains, locus YDR318W, strain mcm21, active compounds read low 1.01 | S. cerevisiae deletion strains, locus YDR388W, active compounds read low 1 | S. cerevisiae deletion strains, locus YDR502C, strain sam2, active compounds read low 1.02 | S. cerevisiae deletion strains, locus YER110C, active compounds read low 1 | S. cerevisiae deletion strains, locus YER155C, strain BEM2, active compounds read low 1 | S. cerevisiae deletion strains, locus YER167W, strain BCK2, active compounds read low 1.01 | S. cerevisiae deletion strains, locus YGL078C, strain dbp3, active compounds read low 1.02 | S. cerevisiae deletion strains, locus YGL086W, strain mad1, active compounds read low 1 | S. cerevisiae deletion strains, locus YGL248W, strain PDE1, active compounds read low 1 | S. cerevisiae deletion strains, locus YGR135W, strain pre9, active compounds read low 1.02 | S. cerevisiae deletion strains, locus YGR252W, strain gcn5, active compounds read low 0.975 | [21] 1.01 | S. cerevisiae deletion strains, locus YHR079C, strain IRE1 (second series), active compounds read low 1.02 | S. cerevisiae deletion strains, locus YHR094C, strain hxt1, active compounds read low 1.01 | S. cerevisiae deletion strains, locus YHR129C, strain ARP1, active compounds read low 1 | S. cerevisiae deletion strains, locus YHR200W, strain rpn10, active compounds read low 1.01 | S. cerevisiae deletion strains, locus YIL066C, strain RNR3, active compounds read low 0.997 | S. cerevisiae deletion strains, locus YIL073C, strain SPO22, active compounds read low 1.06 | S. cerevisiae deletion strains, locus YIL125W, strain kgd1, active compounds read low 1.01 | S. cerevisiae deletion strains, locus YIR030C, strain dcg1, active compounds read low 1 | S. cerevisiae deletion strains, locus YJL095W, strain BCK1, active compounds read low 1.03 | S. cerevisiae deletion strains, locus YJL134W, strain LCB3, active compounds read low 1 | S. cerevisiae deletion strains, locus YJL168C, strain set2, active compounds read low 1.01 | S. cerevisiae deletion strains, locus YJL187C, strain SWE1 (second series), active compounds read low 1.02 | S. cerevisiae deletion strains, locus YKL009W, strain mrt4, active compounds read low 0.992 | S. cerevisiae deletion strains, locus YKL068W, active compounds read low 1.01 | S. cerevisiae deletion strains, locus YKL085W, strain MDH1 (second series), active compounds read low 1.01 | S. cerevisiae deletion strains, locus YKL085W, strain MDH1, active compounds read low 1.01 | S. cerevisiae deletion strains, locus YKR001C, strain vps1, active compounds read low 1.01 | [22] 1.02 | S. cerevisiae deletion strains, locus YLR058C, strain SHM2, active compounds read low 1 | S. cerevisiae deletion strains, locus YLR102C, strain apc9, active compounds read low 1.01 | S. cerevisiae deletion strains, locus YLR268W, strain sec22, active compounds read low 1.01 | S. cerevisiae deletion strains, locus YLR330W, strain CHS5, active compounds read low 1.01 | S. cerevisiae deletion strains, locus YLR371W, strain rom2, active compounds read low 1.01 | S. cerevisiae deletion strains, locus YLR418C, strain cdc73, active compounds read low 1.03 | S. cerevisiae deletion strains, locus YML016C, strain PPZ1, active compounds read low 0.999 | S. cerevisiae deletion strains, locus YML032C, strain rad52, active compounds read low 1.01 | S. cerevisiae deletion strains, locus YML124C, strain tub3, active compounds read low 1.01 | S. cerevisiae deletion strains, locus YMR078C, strain ctf18, active compounds read low 1.01 | S. cerevisiae deletion strains, locus YMR223W, strain ubp8, active compounds read low 1.01 | [16] 1.04 | S. cerevisiae deletion strains, locus YNL067W, strain RPL9B, active compounds read low 1.02 | [17] 1.02 | S. cerevisiae deletion strains, locus YNL233W, strain BNI4, active compounds read low 1.02 | S. cerevisiae deletion strains, locus YNL250W, strain rad50, active compounds read low 1.01 | S. cerevisiae deletion strains, locus YNL271C, strain bni1, active compounds read low 1.01 | S. cerevisiae deletion strains, locus YNL298W, strain CLA4, active compounds read low 1 | S. cerevisiae deletion strains, locus YNL307C, strain MCK1, active compounds read low 1.01 | S. cerevisiae deletion strains, locus YNR052C, strain pop2, active compounds read low 1.01 | S. cerevisiae deletion strains, locus YOL012C, strain htz1 0.877 | S. cerevisiae deletion strains, locus YOL147C, strain pex11, active compounds read low 1.01 | S. cerevisiae deletion strains, locus YOR061W, strain CKA2, active compounds read low 0.997 | S. cerevisiae deletion strains, locus YOR069W, strain VPS5, active compounds read low 1 | S. cerevisiae deletion strains, locus YOR136W, strain idh2, active compounds read low 1.02 | S. cerevisiae deletion strains, locus YOR144C, strain elg1, active compounds read low 1 | S. cerevisiae deletion strains, locus YOR184W, strain ser1, active compounds read low 0.999 | S. cerevisiae deletion strains, locus YOR316C, strain cot1, active compounds read low 1.01 | S. cerevisiae deletion strains, locus YPR119W, strain clb2, active compounds read low 1.02 | S. cerevisiae deletion strains, locus YPR141C, strain kar3, active compounds read low 1.01 | S. cerevisiae deletion strains, locus YPR163C, strain tif3, active compounds read low 1.01 | S. cerevisiae deletion strains, locus YPR167C, strain met16, active compounds read low 1.01 | S. cerevisiae deletion strains, strain wtn01, active compounds read low 0.991

O=S(=O)(c1ccc(Cl)c(Cl)c1)N1CCN(c2ccc(C(F)(F)F)cn2)CC1
active: [31] 1.35 [resistant]
inactive: [23] 1 | [19] 1.01 | [24] 1.05 | [20] 1.05 | [2] 1.02 | [25] 0.998 | [5] 1.05 | [21] 1.09 | [26] 1.02 | [27] 1.03 | [28] 1.03 | [6] 1.06 | [29] 1.02 | [22] 1 | [30] 1.02 | [32] 1 | [33] 1.04 | [34] 1.01 | [15] 1.04 | [17] 1.04 | [35] 1.04 | [11] 1.01 | [36] 1.04 | [13] 1.07 | [18] 1.11 | [37] 0.99 | [38] 1.01

COc1ccccc1N1CCN(S(=O)(=O)c2ccc(C(F)(F)F)cc2)CC1
inactive: [23] 1 | [19] 0.99 | [24] 0.985 | [20] 1.01 | [2] 0.989 | [25] 1.02 | [5] 1 | [21] 1.09 | [26] 1.03 | [27] 0.985 | [28] 0.998 | [6] 0.99 | [29] 0.965 | [22] 0.952 | [30] 0.987 | [31] 0.927 | [32] 0.962 | [33] 0.995 | [34] 0.989 | [15] 0.977 | [16] 1.04 | [17] 1 | [35] 1.01 | [11] 0.99 | [36] 1 | S. cerevisiae deletion strains, locus YOL006C, strain TOP1, active compounds read low 1.03 | [13] 0.988 | [18] 0.888 | [37] 0.983 | [38] 0.976

COC(=O)c1csc2c(C(F)(F)F)cc(N3CCN(S(=O)(=O)c4ccc(C)cc4)CC3)nc12
inactive: [23] 1.01 | [19] 1 | [20] 1 | [2] 1.05 | [25] 1.01 | [5] 1.02 | [21] 1.16 | [26] 1 | [27] 1 | [28] 1.04 | [6] 0.999 | [29] 1.01 | [22] 1.01 | [30] 1.01 | [31] 1 | [32] 1.13 | [33] 0.998 | [34] 0.995 | [15] 1.03 | [7] 1 | [35] 1.02 | [11] 1 | [36] 1.03 | [13] 0.993 | [18] 0.986 | [37] 1.11 | [38] 1.01
